# Screens from PubChem.
# CCHF vOTU inh-1 – CCHFV vOTU protease inhibitors, primary screen, biochemical, Pep-AMC substrate, fluorescence | Crimean-Congo hemorrhagic fever virus L polyprotein viral ovarian tumor (vOTU) protease … | inhibition, % at 11.5 µM | 370,000 tested, 0.55% active | AID 651958, 2012; in the data active = inhibition above about 30%; note: 0% = vehicle wells with enzyme and 100% = no enzyme wells
# SARS 3CLpro inh – SARS-CoV 3CLpro protease inhibitors, primary screen, biochemical, quenched FRET; recombinant SARS-CoV 3CLpro, quenched FRET peptide cleavage; inhibition, % at 6 µM; 290,000 tested, 0.14% active; AID 1706, 2009; in the data active = inhibition above about 12%
# Bead autofluor – compound fluorescence in toxin protease inhibitor counterscreen; 360,000 tested, 3.1% active; compound autofluorescence counterscreen, microsphere flow cytometry; stronger effect = higher value; fluorescence intensity (no concentration beside the values); AID 624483; in the data active = fluorescence intensity above about 16000; inconclusive = no clear call, values can overlap the other calls
# Anthrax LF prot – Bacillus anthracis LF protease inhibitors, primary screen, biochemical, multiplex microsphere, MLPCN library | 360,000 tested, 0.12% active | inhibition, % at 10 µM | multiplex microsphere protease cleavage assay; note: plate controls were buffer without enzyme for full effect and enzyme alone for no effect
# Target sequence (P15917 whole entry, looked up): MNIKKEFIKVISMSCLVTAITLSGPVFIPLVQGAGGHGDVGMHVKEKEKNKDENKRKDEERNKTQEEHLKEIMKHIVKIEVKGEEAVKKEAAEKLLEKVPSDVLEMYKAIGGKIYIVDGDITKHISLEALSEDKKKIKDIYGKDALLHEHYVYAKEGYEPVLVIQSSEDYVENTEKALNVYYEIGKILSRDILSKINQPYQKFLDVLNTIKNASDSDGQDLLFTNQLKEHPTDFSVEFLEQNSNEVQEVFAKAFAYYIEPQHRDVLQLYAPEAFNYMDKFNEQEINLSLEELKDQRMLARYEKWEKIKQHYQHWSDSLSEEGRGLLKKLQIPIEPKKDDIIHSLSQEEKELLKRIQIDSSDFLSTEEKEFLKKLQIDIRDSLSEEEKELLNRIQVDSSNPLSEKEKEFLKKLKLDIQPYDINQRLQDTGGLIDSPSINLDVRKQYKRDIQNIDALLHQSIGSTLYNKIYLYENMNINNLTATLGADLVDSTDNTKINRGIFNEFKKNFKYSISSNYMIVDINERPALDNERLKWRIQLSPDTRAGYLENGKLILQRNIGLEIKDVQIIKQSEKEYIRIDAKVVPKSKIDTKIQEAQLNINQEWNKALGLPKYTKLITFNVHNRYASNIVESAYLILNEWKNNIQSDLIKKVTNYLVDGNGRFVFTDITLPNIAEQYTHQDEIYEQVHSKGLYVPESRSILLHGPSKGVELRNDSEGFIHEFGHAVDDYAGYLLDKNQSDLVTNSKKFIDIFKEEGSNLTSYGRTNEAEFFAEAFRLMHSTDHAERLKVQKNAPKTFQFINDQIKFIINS
# BoNT-A LC inh2 – BoNT/A light chain protease inhibitors, primary screen, biochemical, flow cytometry, MLPCN library | multiplex microsphere protease substrate cleavage | inhibition, % at 10 µM | 360,000 tested, 0.17% active | AID 588499, 2011; note: plate controls were buffer without enzyme for full effect and enzyme alone for no effect
# BoNT F protease – BoNT/F light chain protease inhibitors, primary screen, biochemical, flow cytometry, MLPCN library; Botulinum neurotoxin type F light chain protease (Clostridium botulinum); Multiplex microsphere protease cleavage assay; 360,000 tested, 0.22% active; inhibition, % at 10 µM; AID 588497, 2011; in the data active = inhibition above about 35%, passing the limit was not always enough; inconclusive = no clear call, values can overlap the other calls; note: plate controls were buffer without enzyme for full effect and enzyme alone for no effect
# CCHF vOTU inh-2 – CCHFV vOTU protease inhibitors, confirmation, biochemical, Pep-AMC substrate, fluorescence; 1,900 tested, 17% active; Recombinant CCHFV vOTU; shares compounds with CCHF vOTU inh-1; inhibition, % at 11.5 µM; AID 686976, 2013; in the data active = inhibition above about 30%
# An asterisk follows results filed as active; ? = inconclusive; . = not tested or not shown; ! = not confirmed by another sample. The list is not random: actives were taken first. Their share in the collection is about 3.9%. Cut-off read from the data, not from the text of the source, unless noted: active = inhibition above about 30%; inconclusive = no clear call, values can overlap the other calls; inactive = below that.
SMILES,CCHF vOTU inh-1,SARS 3CLpro inh,Bead autofluor,Anthrax LF prot,BoNT-A LC inh2,BoNT F protease,CCHF vOTU inh-2
O=C(O)c1ccccc1-c1c2cc(I)c(=O)c(I)c-2oc2c(I)c(O)c(I)cc12,36.6*!,.,3911,32.9*,64.3*,38.2*!,38.6*
OCCNc1nc(-c2ccccc2)c2cc(Cl)ccc2n1,-48.0,1.5,3998,2.2,2.1,2.6,.
Cc1ccccc1NC(=O)OC1CCC12CCCCC2 (centres undefined),3.7,.,.,.,.,.,.
CC(c1ccco1)N(Cc1ccco1)C(=O)Nc1ccccc1 (centres undefined),34.4*,3.6,9830,-6.8,0.0,-2.4,-20.4
O=c1[nH]c(-c2ccc(O)cc2)nc2scc(-c3cccs3)c12,-6.0,3.5,5273,-1.9,-1.1,-2.8,.
COc1ccccc1NC(=O)c1nnn(Cc2ccccc2)c1NC(=O)C(F)(F)F,10.2,2.9,8810,-5.5,2.1,5.5,.
Oc1c(Br)cc(Br)cc1CNc1cccc2cccnc12,115.7*,4.3,3875,-7.5,3.8,?,12.3
COc1cc(Cc2nccc3cc(OC)c(OC)cc23)c(S(=O)(=O)O)cc1OC,71.1*,-0.7,3324,-1.6,-1.0,-25.1,-12.9
O=C(NC1CCC1)c1ccc(C#Cc2cccc(F)c2)cn1,3.4,.,.,.,.,.,.
O=C(Nc1ccc2c(c1)OCO2)NC1CCCCN(Cc2cccc(Cl)c2)C1=O (centres undefined),-1.4,.,.,.,.,.,.
O=C1OCc2ccc(NC(=O)C3CC3)cc21,-13.5,-4.7,3200,-3.5,0.3,-1.4,.
CCCC[C@H]1C2CC(OC(=O)Nc3cccc(Br)c3)C(C2)[C@H]2CCCCN21 (some centres undefined),4.8,.,.,.,.,.,.
COc1ccc(-n2c(SCC(=O)Nc3ccc4c(c3)OCCO4)nnc2-c2ccccc2)cc1,-1.1,.,.,.,.,.,.
COCc1nnc(NC(=O)CSc2ccc(C)cc2)s1,-2.3,0.8,9697,-9.1,-1.4,-10.9,.
O=c1oc2ccccc2c(N2CCCC2)c1[N+](=O)[O-],31.5*,1.7,4114,-9.6,-1.1,-4.4,-15.0
CC(C)CN1CN2Cc3ccccc3C2CS1(=O)=O (centres undefined),9.8,.,.,.,.,.,.
COc1ccc(-n2c(SCC(=O)N3CCCC3)nc3ccccc3c2=O)cc1,.,-1.3,.,.,.,.,.
CCCCCCNC(=O)C1CSCCS(=O)(=O)N1Cc1ccc(F)cc1 (centres undefined),11.1,.,.,.,.,.,.
O=C(OCCN1CCN(C2CN(Cc3cn(Cc4ccccc4Cl)nn3)S(=O)(=O)C2)CC1)c1cccs1 (centres undefined),-1.9,.,.,.,.,.,.
CC1(CC(=O)N/N=C/c2ccc(-c3cccc(C(F)(F)F)c3)o2)OCCO1,34.6*,7.9,8533,3.4,1.0,7.1,-6.9
COc1cc(C(=O)c2nccc3cc(OC)c(OC)cc23)c([N+](=O)[O-])cc1OC,103.1*,0.3,4369,8.0,0.9,-7.2,72.3*
CC(C)n1nnnc1C1(C)CN(S(C)(=O)=O)CC(=O)N1Cc1cccc(C(F)(F)F)c1 (centres undefined),-5.0,.,.,.,.,.,.
CC1=C(C(=O)N(C(C)C)C(C)C)CC(CC(=O)NC(c2ccccc2)c2ccccc2)C(=O)N1Cc1ccc(C(C)(C)C)cc1 (centres undefined),35.3*,.,6012,-8.2,0.2,-3.5,4.5
C[C@@H]1CN([C@H](C)CO)C(=O)c2c(c3ccccc3n2C)-c2ccccc2CO[C@@H]1CN(C)C(=O)CCN(C)C,12.1,.,.,.,.,.,.
COc1ccc(OC)c(N(CC(=O)Nc2ccccc2C(=O)NCc2ccco2)S(C)(=O)=O)c1,0.4,-0.6,8017,-3.9,-1.2,1.6,.
SMILES,CCHF vOTU inh-1,SARS 3CLpro inh,Bead autofluor,Anthrax LF prot,BoNT-A LC inh2,BoNT F protease,CCHF vOTU inh-2
CN(C(=O)c1ccc(Cl)nc1)C1(c2ccccc2Cl)CCCCC1=O (centres undefined),-2.8,-0.2,4037,-0.5,1.8,-1.3,.
Cc1ccc([C@@H]2CC=C(C(=O)O)[C@H](c3ccc(C(C)(C)C)cc3)N2S(=O)(=O)c2ccc(C)cc2)cc1,41.5*,.,3772,-5.4,-0.2,-2.1,19.4
CNCc1ccccc1Sc1cc(O)ccc1O,29.7*,0.5,1905,-4.8,0.2,-11.2,3.6
COCCNC(=S)N1C[C@H]2CON(C)[C@H]2C[C@H]1c1ccccc1Br,32.6*,.,.,.,.,.,-20.8
O=C(/C=C/c1cccc(Cl)c1)OCC(=O)c1ccc[nH]1,34.9*,.,3633,-4.2,-0.4,-5.0,2.8
CC1CCCC(NC(=O)COC(=O)COc2cccc(F)c2)C1C (centres undefined),41.5*,.,3431,-3.6,-0.3,0.5,-15.8
C[N+]1(C)CCC(=C2c3ccccc3CC(=O)c3sccc32)CC1,32.5*,-0.6,5020,2.0,0.0,-1.5,18.6
CCOc1ccc(CCN2C(=S)N([C@@H](Cc3ccccc3)CN3CCCC3CN3C(=S)NC[C@@H]3Cc3ccccc3)C[C@@H]2Cc2ccc(O)cc2)cc1 (some centres undefined),29.7*,.,6088,0.2,-1.2,-16.9,-4.9
Fc1ccc(N2CCN(c3nc(-c4ccco4)cc(C(F)(F)F)n3)CC2)cc1,6.6,-1.4,9624,-16.4,-0.2,12.1,.
CC1(C)Cc2c(C#N)c(NCc3ccco3)nc(-c3ccco3)c2CO1,-0.7,3.2,2161,-4.1,0.3,-10.7,.
CCc1nn(CC(=O)NCCCN(CC)Cc2ccccc2)c(=O)c2cc3sccc3n12,34.9*,-3.1,9506,2.1,-0.4,-6.5,-10.4
CN(C)c1ccc(C=c2c3ccccc3n3c2c2c([n+]3C)CCCC2)cc1,34.6*,.,2882,-9.9,1.0,-27.2,-1.5
Cc1cc(N=O)no1,-7.5,.,.,.,.,.,.
Cc1ccc2c(c1)-c1c(cnn1CC(=O)NCCc1cccc(F)c1)CO2,-1.3,.,.,.,.,.,.
O=C(c1nc[nH]c1C(=O)N1CCc2ccccc2C1)N1CCc2ccccc2C1,43.3*,.,4151,-6.5,-0.8,-6.6,-3.2
CC(=O)Oc1ccc(N2C(=O)C3C4C=CC(CO)(O4)C3C2=O)cc1 (centres undefined),2.8,-1.4,2541,-0.2,-0.3,-8.0,.
C=Cc1ccc(C(=O)Nc2nnc(-c3cccnc3)s2)cc1,1.7,.,.,.,.,.,.
COc1ccc(NS(=O)(=O)c2ccc3c(c2)[C@H]2C=CC[C@H]2[C@@H](c2ccc(C(=O)O)cc2)N3)cc1,38.5*,1.9,6000,0.9,-1.5,-4.2,25.8
Cc1ccc(C(=O)n2nc(-c3cccnc3)nc2N)cc1,-10.2,6.1,9857,-2.0,-0.9,-5.5,.
CCn1c2ccccc2c2cc(NC(=O)COC(=O)c3cc(F)cc(F)c3)ccc21,-4.0,.,.,.,.,.,.
